Compound activity from PubChem BioAssay.
MPTP block: permeability transition pore inhibition | isolated mouse mitochondria, Ca2+ swelling absorbance, 30 min | inhibition, % at 10 µM | hit rate 1.4% among 360,000 | AID 602449;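 active means inhibition of 50% or more, scaled per plate between neutral and stimulator controls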;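 further: 0% = DMSO wells given calcium and 100% = 1 mM EGTA wells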
HSF1 inh: HSF1 inhibition | hit rate 0.77% among 300,000 | NIH3T3-HGL HSE-luciferase, MG132-induced, luminescence 8 h; hits give low values | activity change, negative = inhibition, % at 7.5 µM (by protocol);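 active means more than half of replicate wells show activity change below -50%, luminescence cut by over half; inconclusive means some wells, but at most half, below -50%; inactive means no replicate well below -50%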;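 further: luciferase reports HSF-1 transcriptional activity via heat shock element; 0% = median of DMSO wells and -100% = zero luminescence signal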
HSF1 activator: increases HSF-1 driven luciferase reporter signal; activation, % at 9 µM; hit rate 1.7% among 300,000; NIH3T3-HGL HSF-1 luciferase reporter, MG132, 8 h; 100% = twice DMSO control signal;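 active means mean replicate activation of at least 50% with a set share of replicates each reaching 50%; inconclusive means only one of those two conditions met; inactive means mean below 50% and too few replicates reaching it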;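 further: 0% = median of the neutral control wells and 100% = twice that signal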
dFosB act: enhances mouse delta FosB homodimer DNA binding; P13346; purified delta FosB, TAMRA-CDK5 oligo fluorescence polarization; percent of positive-control signal above neutral wells; activation, % at 25 µM; hit rate 0.99% among 340,000; AID 493131;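 active means mean activation above about 17%, with every replicate also reaching it, limit read from the data, passing the limit was not always enough; inconclusive means only one of the two conditions met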
Target sequence (P13346 whole entry, looked up): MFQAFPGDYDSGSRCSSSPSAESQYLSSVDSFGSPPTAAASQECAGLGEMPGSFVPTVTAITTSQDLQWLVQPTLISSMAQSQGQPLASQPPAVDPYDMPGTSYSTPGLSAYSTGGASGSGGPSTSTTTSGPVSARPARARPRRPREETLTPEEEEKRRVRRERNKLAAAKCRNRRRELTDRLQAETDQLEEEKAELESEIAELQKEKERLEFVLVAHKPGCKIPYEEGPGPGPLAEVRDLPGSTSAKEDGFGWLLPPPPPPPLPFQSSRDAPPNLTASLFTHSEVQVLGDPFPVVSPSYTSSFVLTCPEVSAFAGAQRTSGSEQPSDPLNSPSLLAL
HSP90 inh: blocks HSP90-mediated luciferase refolding in reticulocyte lysate; Rabbit reticulocyte lysate, luciferase refolding luminescence, 3 h; hit rate 0.91% among 290,000; AID 1789; inhibition, % at 5.6 µM;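 active means inhibition above the screen-wide mean plus 3 SD, computed separately per campaign, cut at about 16% in these data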;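 further: 0% = DMSO wells and 100% = 60 µM geldanamycin wells; inhibitors lower the luminescence because luciferase stays unfolded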
Platelet DG rel: platelet dense granule release activity; inhibition, %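 (compounds screened at 7.5 µM in platelet-rich plasma)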; human platelet-rich plasma, SFLLRN dense granule ATP release, luminescence; hit rate 0.22% among 300,000;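 active means mean replicate score, as percent of positive control, at or above 50; inconclusive means mean below 50 but at least one replicate at or above 50; inactive means mean and every replicate below 50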
Rh123 counter: mitochondrial membrane potential, counter-screen | shares compounds with MPTP block | isolated mitochondria, Rhodamine 123 fluorescence | inhibition, % at 10 µM | hit rate 78% among 5,000 | AID 624504; in the data active means inhibition above about 22%;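 further: 0% = DMSO vehicle and 100% = positive control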
Active calls of the source: *. A selection: hits, their analogues and other compounds. The true share with any hit is near 4.9%.

Cc1ccc(N=CC2=C(O)CC(c3cccc(Cl)c3)CC2=O)cc1 (stereo unspecified) was read as MPTP block 1, HSF1 inh 8, HSF1 activator 23, dFosB act 4, HSP90 inh -5 and Platelet DG rel -3.
Screening CCSc1n[nH]c2nc3c(c(=O)n12)C1(CCCCC1)Cc1ccccc1-3 returned MPTP block 33, HSF1 inh -8, HSF1 activator 4, dFosB act -8, HSP90 inh 2 and Platelet DG rel 0.
`O=c1c(C(c2ccccc2)c2c(O)sc3ccccc3c2=O)c(O)sc2ccccc12` gave MPTP block 68*, HSF1 inh 8, HSF1 activator 20, dFosB act 0, HSP90 inh -4, Platelet DG rel -5 and Rh123 counter 71*.
COc1ccc(C(=O)NC(=S)Nc2ccc(CN3CCOCC3)cc2)cc1OC was read as MPTP block 1, HSF1 inh -1, HSF1 activator 33, HSP90 inh 3 and Platelet DG rel 4.
For Cc1ccc2[nH]c3c(N4CCN(Cc5ccccc5)CC4)ncnc3c2c1 the results were MPTP block 85*, HSF1 inh 2, HSF1 activator -1, dFosB act -4, HSP90 inh 0, Platelet DG rel 1 and Rh123 counter 68*.
Screening CCOc1ccc(CN2CCNC(=O)C2CC(=O)NCc2csc(C(C)C)n2)cc1 (stereo unspecified) returned MPTP block 0, HSF1 inh -1, HSF1 activator 6, dFosB act -8, HSP90 inh -3 and Platelet DG rel -14.
CN1\C(=C/C=C/C=C/C=[N+](C)C)C(C)(C)c2ccccc21 was read as MPTP block 112*, HSF1 inh -34, HSF1 activator -38, dFosB act inconclusive, HSP90 inh -5, Platelet DG rel 43 and Rh123 counter 59*.
For COCCn1c(N)c(N(Cc2ccccc2)C(=O)Cc2c(Cl)cccc2Cl)c(=O)[nH]c1=O the results were MPTP block -1, HSF1 inh -5, HSF1 activator -4, dFosB act -2, HSP90 inh -2 and Platelet DG rel -3.
For O=c1cc(-c2ccccc2Cl)oc2c(NS(=O)(=O)c3cc(Cl)cc(Cl)c3O)ccc(O)c12 the results were MPTP block 70*, HSF1 inh -4, HSF1 activator -10, dFosB act -7, HSP90 inh -5, Platelet DG rel -5 and Rh123 counter 6.
For CC(C)(C)C(=O)N1CCN(c2ccc(NC(=O)c3ccc([N+](=O)[O-])o3)cc2)CC1 the results were MPTP block 1, HSF1 inh 1, HSF1 activator -5, dFosB act -9, HSP90 inh 5 and Platelet DG rel -12.
`COc1ccc(CN2C(=O)CSC2c2ccccn2)cc1` (stereo unspecified) gave MPTP block 2, HSF1 inh -6, HSF1 activator 2, dFosB act 1, HSP90 inh -3 and Platelet DG rel 19.
Screening CCN(CC)CCCNC(=O)c1cc(-c2ccc(Cl)c(Cl)c2)on1 returned MPTP block 79*, HSF1 inh -4, HSF1 activator 1, dFosB act -11, HSP90 inh -2, Platelet DG rel -1 and Rh123 counter -5.
Screening CCOC(=O)c1cc(NC(=O)Nc2cc(C)ccn2)c(C)nc1C returned MPTP block 0, HSF1 inh -11, HSF1 activator 2, dFosB act 3, HSP90 inh 4 and Platelet DG rel 3.
CCOC(=S)SCC(=O)Nc1nc(-c2ccc(Br)cc2)cs1 was read as MPTP block 80*, HSF1 inh 7, HSF1 activator 7, dFosB act -1, HSP90 inh -2, Platelet DG rel 0 and Rh123 counter 75*.
For Cc1ccc(S(=O)(=O)NNC(=O)Nc2ccc(Cl)c(Cl)c2)cc1 the results were MPTP block 86*, HSF1 inh -9, HSF1 activator -24, dFosB act 9, HSP90 inh 2, Platelet DG rel 6 and Rh123 counter 97*.
For C1CCC(n2nnnc2CN2CCN(C3CCCC3)CC2)CC1 the results were MPTP block -1, HSF1 inh 0, HSF1 activator -5, dFosB act 2, HSP90 inh 3 and Platelet DG rel -2.
Screening C[C@@H]1CN([C@@H](C)CO)C(=O)CCCn2nncc2CO[C@H]1CN(C)C(=O)Nc1cccc(Oc2ccccn2)c1 returned MPTP block 0.
